According to PubChem BioAssay AID1159580 (chemical genetic matrix, 2015):
Several values for one entry are separate records, joined by “and”; a condition that tells them apart may be missing. Equal entries are not always repeated. Out of some 5,500 compounds screened, about 2,000 (36%) were called active. Another 18% or so got no clear call; they are omitted. Cut-off read from the data, not from the text of the source: active = normalized growth mostly below about 0.91 (no sharp cut-off); inconclusive = no clear call, values can overlap the other calls; inactive = mostly above about 0.92. Some of the results follow.

Experiment: chemical genetic growth profiling, strain panel (AID 1159580);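 note: tested at 20 µM; growth read once vehicle control cultures reached saturation at 30 °C; 1 = growth at the plate median or of vehicle wells; lower values mean less growth of the strain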
Conditions: S. cerevisiae deletion strains, growth OD

Measured: normalized growth

CCCCOc1ccc(C(=O)CCN2CCCCC2)cc1
active: locus YAL013W, strain DEP1, stronger effect = lower value 0.807 | locus YAL021C, strain ccr4, stronger effect = lower value 0.871 | locus YAL026C, strain drs2, stronger effect = lower value 0.107 | locus YBR009C, strain hhf1, stronger effect = lower value 0.879 | locus YBR231C, strain swc5, stronger effect = lower value 0.866 | locus YBR279W, strain paf1, stronger effect = lower value 0.931 | locus YCL029C, strain bik1, stronger effect = lower value 0.857 | locus YCL061C, strain MRC1, stronger effect = lower value 0.875 | locus YCL069W, strain vba3, stronger effect = lower value 0.139 | locus YDL035C, strain GPR1, stronger effect = lower value 0.772 | locus YDL074C, strain BRE1, stronger effect = lower value 0.5 | locus YDL134C, strain PPH21, stronger effect = lower value 0.137 | locus YDL192W, strain arf1, stronger effect = lower value 0.54 | locus YDR069C, strain doa4, stronger effect = lower value 0.898 | locus YDR137W, strain rgp1, stronger effect = lower value 0.769 | locus YDR162C, strain NBP2, stronger effect = lower value 0.44 | locus YDR195W, strain ref2 1.29 [resistant] | locus YDR318W, strain mcm21, stronger effect = lower value 0.0958 | locus YDR334W, strain swr1, stronger effect = lower value 0.851 | locus YDR335W, strain msn5, stronger effect = lower value 0.277 | locus YDR388W, stronger effect = lower value 0.53 | locus YDR392W, strain spt3, stronger effect = lower value 0.108 | locus YDR502C, strain sam2, stronger effect = lower value 0.657 | locus YEL003W, strain gim4, stronger effect = lower value 0.888 | locus YEL037C, strain rad23, stronger effect = lower value 0.853 | locus YEL061C, strain CIN8 (second series), stronger effect = lower value 0.446 | locus YEL061C, strain CIN8, stronger effect = lower value 0.675 | locus YER016W, strain bim1, stronger effect = lower value 0.9 | locus YER110C, stronger effect = lower value 0.275 | locus YER155C, strain BEM2 (second series), stronger effect = lower value 0.146 | locus YER155C, strain BEM2, stronger effect = lower value 0.258 | locus YER167W, strain BCK2, stronger effect = lower value 0.277 | locus YFR010W, strain ubp6, stronger effect = lower value 0.815 | locus YGL086W, strain mad1, stronger effect = lower value 0.157 | locus YGL173C, strain kem1, stronger effect = lower value 0.845 | locus YGL240W, strain doc1, stronger effect = lower value 0.85 | locus YGL248W, strain PDE1, stronger effect = lower value 0.0961 | locus YGL253W, strain hxk2, stronger effect = lower value 0.252 | locus YGR078C, strain PAC10, stronger effect = lower value 0.187 | locus YGR135W, strain pre9, stronger effect = lower value 0.42 | locus YGR229C, strain SMI1, stronger effect = lower value 0.428 | locus YGR252W, strain gcn5, stronger effect = lower value 0.402 | locus YHR013C, strain ard1, stronger effect = lower value 0.707 | locus YHR027C, strain rpn1, stronger effect = lower value 0.901 | locus YHR079C, strain IRE1 (second series), stronger effect = lower value 0.854 | locus YHR094C, strain hxt1, stronger effect = lower value 0.0833 | locus YHR129C, strain ARP1, stronger effect = lower value 0.413 | locus YHR142W, strain chs7, stronger effect = lower value 0.155 | locus YHR200W, strain rpn10, stronger effect = lower value 0.838 | locus YIL066C, strain RNR3, stronger effect = lower value 0.134 | locus YIL073C, strain SPO22, stronger effect = lower value 0.281 | locus YIR030C, strain dcg1, stronger effect = lower value 0.486 | locus YJL095W, strain BCK1 (second series), stronger effect = lower value 0.734 | locus YJL134W, strain LCB3, stronger effect = lower value 0.533 | locus YJL164C, strain tpk1, stronger effect = lower value 0.883 | locus YJL168C, strain set2, stronger effect = lower value 0.468 | locus YJL187C, strain SWE1 (second series), stronger effect = lower value 0.84 | locus YJR043C, strain POL32, stronger effect = lower value 0.636
inactive: locus YAL030W, strain snc1, stronger effect = lower value 0.977 | locus YBL061C, strain skt5, stronger effect = lower value 0.968 | locus YBR021W, strain FUR4, stronger effect = lower value 0.918 | locus YBR023C, strain chs3, stronger effect = lower value 0.95 | locus YBR171W, strain sec66, stronger effect = lower value 0.981 | locus YBR229C, strain ROT2, stronger effect = lower value 1 | locus YCL011C, strain gbp2, stronger effect = lower value 0.966 | locus YCL016C, strain dcc1, stronger effect = lower value 0.927 | locus YCR088W, strain abp1, stronger effect = lower value 0.94 | locus YDL005C, strain med2, stronger effect = lower value 0.994 | locus YDL040C, strain nat1, stronger effect = lower value 0.989 | locus YDL101C, strain DUN1, stronger effect = lower value 0.907 | locus YDL185W, strain tfp1, stronger effect = lower value 0.961 | locus YDR001C, strain nth1, stronger effect = lower value 0.992 | locus YDR101C, strain arx1, stronger effect = lower value 0.951 | locus YDR159W, strain sac3, stronger effect = lower value 0.913 | locus YDR297W, strain sur2, stronger effect = lower value 0.952 | locus YER015W, strain faa2, stronger effect = lower value 0.967 | locus YER111C, strain swi4, stronger effect = lower value 0.979 | locus YGL078C, strain dbp3, stronger effect = lower value 0.928 | locus YGL167C, strain pmr1, stronger effect = lower value 0.986 | locus YGL227W, strain vid30, stronger effect = lower value 0.997 | locus YHR079C, strain IRE1, stronger effect = lower value 1.04 | locus YIL125W, strain kgd1, stronger effect = lower value 0.957 | locus YJL092W, strain hpr5, stronger effect = lower value 0.918 | locus YJL115W, strain asf1, stronger effect = lower value 0.926 | locus YJL129C, strain trk1, stronger effect = lower value 0.899 | locus YJL154C, strain vps35, stronger effect = lower value 0.968 | locus YJL166W, strain qcr8, stronger effect = lower value 0.925 | locus YJL187C, strain SWE1, stronger effect = lower value 0.962
0.415 (active) and 0.996 (inactive): locus YJL095W, strain BCK1, stronger effect = lower value
0.135 (active) and 0.992 (inactive): locus YHR030C, strain SLT2, stronger effect = lower value
